Holding throughout (design): scale not given: direction of the effect not stated beside the values
The target in assay [1] is Protein translocase subunit SecA (Escherichia coli (strain K12)) (UniProt P10408). The assay can be described thus: Assay to Identify E. coli SecA ATPase Inhibitors. In kind it is functional. The following applies: 30 µM.
Assay [2] deals with T1, Ubiquitin-activating enzyme e1, putative (Leishmania donovani (strain BPK282A1)) (UniProt E9BSI1).
T1 sequence (whole entry): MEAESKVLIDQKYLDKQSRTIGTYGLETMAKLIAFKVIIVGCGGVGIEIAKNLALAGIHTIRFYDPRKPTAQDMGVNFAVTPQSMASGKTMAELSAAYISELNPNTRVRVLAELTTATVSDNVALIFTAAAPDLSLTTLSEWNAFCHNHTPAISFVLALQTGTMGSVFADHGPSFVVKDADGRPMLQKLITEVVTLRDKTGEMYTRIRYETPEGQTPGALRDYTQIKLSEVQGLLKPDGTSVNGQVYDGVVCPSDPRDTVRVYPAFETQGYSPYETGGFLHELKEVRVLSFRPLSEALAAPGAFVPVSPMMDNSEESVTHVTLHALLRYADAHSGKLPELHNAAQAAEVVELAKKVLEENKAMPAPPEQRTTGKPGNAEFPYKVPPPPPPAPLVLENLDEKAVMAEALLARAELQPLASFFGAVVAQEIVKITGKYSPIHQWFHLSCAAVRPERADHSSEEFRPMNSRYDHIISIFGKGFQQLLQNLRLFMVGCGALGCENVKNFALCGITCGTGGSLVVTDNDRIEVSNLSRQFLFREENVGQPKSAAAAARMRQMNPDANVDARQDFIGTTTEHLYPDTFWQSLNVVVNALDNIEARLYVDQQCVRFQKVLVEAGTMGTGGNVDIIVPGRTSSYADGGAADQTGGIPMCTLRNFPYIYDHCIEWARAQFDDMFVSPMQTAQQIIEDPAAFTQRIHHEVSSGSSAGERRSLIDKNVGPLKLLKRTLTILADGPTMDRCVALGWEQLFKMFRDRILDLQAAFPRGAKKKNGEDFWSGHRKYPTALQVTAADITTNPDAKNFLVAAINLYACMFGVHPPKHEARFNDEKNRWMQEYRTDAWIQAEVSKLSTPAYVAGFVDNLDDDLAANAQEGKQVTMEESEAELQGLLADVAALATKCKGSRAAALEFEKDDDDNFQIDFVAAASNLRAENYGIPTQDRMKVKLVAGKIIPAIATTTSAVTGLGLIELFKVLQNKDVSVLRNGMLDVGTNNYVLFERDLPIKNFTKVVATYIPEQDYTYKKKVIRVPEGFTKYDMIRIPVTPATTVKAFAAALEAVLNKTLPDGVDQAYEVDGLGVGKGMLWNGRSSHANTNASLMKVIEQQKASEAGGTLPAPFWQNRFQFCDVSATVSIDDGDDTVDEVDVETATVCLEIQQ
The assay can be described thus: Leishmania donovani Ubiquitin Activating Enzyme (LdE1). It counts as functional. The note with it: 30 µM.

The target of assay [3] is Sialic acid-binding Ig-like lectin 9 (Homo sapiens) (UniProt Q9Y336). The assay is described as follows: Hs-Siglec9 ALPHAscreen SOP 20170721. The note with it: 10 µM. On the technique in general: In Alpha technology, singlet oxygen from a donor bead excites a nearby acceptor bead.
Sialic acid-binding Ig-like lectin 9 (Homo sapiens), sequence (Q9Y336 whole entry): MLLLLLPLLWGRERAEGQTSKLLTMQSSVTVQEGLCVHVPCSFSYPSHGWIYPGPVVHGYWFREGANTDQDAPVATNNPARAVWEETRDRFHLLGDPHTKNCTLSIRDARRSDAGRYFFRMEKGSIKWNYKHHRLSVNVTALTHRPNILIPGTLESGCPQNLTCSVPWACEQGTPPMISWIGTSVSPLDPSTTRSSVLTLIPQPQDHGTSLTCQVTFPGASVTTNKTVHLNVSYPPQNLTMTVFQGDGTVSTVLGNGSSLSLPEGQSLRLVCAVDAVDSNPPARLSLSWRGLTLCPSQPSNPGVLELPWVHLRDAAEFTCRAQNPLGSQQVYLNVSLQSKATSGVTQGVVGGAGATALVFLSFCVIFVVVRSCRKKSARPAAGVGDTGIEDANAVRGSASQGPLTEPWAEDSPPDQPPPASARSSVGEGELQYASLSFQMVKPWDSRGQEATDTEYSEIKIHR
Assay [4] relates to Trypanosoma cruzi. The assay can be described thus: Trypanosoma cruzi phosphomannomutase and mannose-1-phosphate guanylyltransferase assay. It counts as functional. The note with it: 10 µM.
In assay [5] the target is T2, Arginase-2, mitochondrial (Homo sapiens) (UniProt P78540).
T2 sequence (whole entry): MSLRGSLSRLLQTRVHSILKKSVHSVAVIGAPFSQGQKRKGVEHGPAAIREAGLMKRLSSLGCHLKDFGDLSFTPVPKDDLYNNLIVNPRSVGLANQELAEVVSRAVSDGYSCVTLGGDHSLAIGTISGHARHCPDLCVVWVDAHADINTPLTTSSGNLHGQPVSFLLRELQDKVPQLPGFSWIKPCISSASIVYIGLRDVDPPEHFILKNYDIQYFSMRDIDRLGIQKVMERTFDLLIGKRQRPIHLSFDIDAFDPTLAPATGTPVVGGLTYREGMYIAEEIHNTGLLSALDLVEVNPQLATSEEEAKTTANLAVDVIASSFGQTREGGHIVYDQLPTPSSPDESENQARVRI
The assay can be described thus: in vitro enzyme assay to detect the production of urea directly proportional to the activity of Arginase II. Further: in the data most compounds retested in dose-response had high values. In kind it is functional. The note with it: 33.3 µM.

Assay [6] addresses T3, Proteasome subunit beta (Trypanosoma cruzi) (UniProt O96673).
T3 sequence (whole entry): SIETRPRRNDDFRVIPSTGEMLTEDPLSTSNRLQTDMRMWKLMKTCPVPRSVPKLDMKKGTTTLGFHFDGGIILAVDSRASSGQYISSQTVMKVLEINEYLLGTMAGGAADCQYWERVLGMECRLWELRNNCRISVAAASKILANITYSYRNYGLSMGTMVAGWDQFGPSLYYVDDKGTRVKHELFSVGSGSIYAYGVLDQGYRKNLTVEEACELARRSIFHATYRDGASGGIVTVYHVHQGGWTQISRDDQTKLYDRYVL
The assay is described as follows: Trypanosoma cruzi proteasome chymotrypsin-like activity (TcProtChymo) assay. Further: in the data most compounds retested in dose-response had high values. In kind it is functional. The following applies: 9.37 µM.

Assay [7] is filed under the species Homo sapiens. The assay can be described thus: To identify inhibition of the IFN signalling (Jak-Stat) pathway via expression of an eGFP reporter gene under the control of an IFN-stimulated response element (ISRE) containing MxA promoter. In kind it is functional. The note with it: 30 µM.
For assay [8], the target named is T4, Tyrosyl-tRNA synthetase, putative (Trypanosoma cruzi (strain CL Brener)) (UniProt Q4DSP6).
T4 sequence (whole entry): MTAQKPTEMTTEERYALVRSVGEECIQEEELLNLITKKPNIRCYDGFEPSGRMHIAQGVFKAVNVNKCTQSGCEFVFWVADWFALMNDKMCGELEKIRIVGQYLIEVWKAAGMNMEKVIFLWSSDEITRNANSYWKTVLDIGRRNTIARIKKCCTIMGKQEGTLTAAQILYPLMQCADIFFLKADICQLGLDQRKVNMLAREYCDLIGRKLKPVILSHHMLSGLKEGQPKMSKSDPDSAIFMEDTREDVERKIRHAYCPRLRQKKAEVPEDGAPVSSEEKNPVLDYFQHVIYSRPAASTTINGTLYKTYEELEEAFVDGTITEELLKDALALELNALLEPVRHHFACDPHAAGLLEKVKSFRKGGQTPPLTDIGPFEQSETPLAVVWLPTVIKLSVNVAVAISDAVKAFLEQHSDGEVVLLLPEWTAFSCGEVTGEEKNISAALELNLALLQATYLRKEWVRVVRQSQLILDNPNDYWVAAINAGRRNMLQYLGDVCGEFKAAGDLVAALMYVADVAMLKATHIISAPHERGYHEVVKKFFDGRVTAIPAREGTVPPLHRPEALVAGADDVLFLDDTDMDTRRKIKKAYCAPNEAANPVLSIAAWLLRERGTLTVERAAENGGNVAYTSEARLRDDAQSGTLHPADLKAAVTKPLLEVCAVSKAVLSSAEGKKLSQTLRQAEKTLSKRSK
The assay is described as follows: Trypanosoma cruzi tyrosyl tRNA synthetase (TcYRS) _High Tyrosine SOP. Further: in the data most compounds retested in dose-response had high values. It counts as functional. The note with it: 30 µM.

Assay [9] has as its target T4, Tyrosyl-tRNA synthetase, putative (Trypanosoma cruzi (strain CL Brener)). The assay is described as follows: Trypanosoma cruzi tyrosyl tRNA synthetase (TcYRS) SOP. It counts as functional. The following applies: 30 µM.
Assay [10] concerns the target Chromo domain-containing protein 1 (Saccharomyces cerevisiae (strain ATCC 204508 / S288c) (Baker's yeast)) (UniProt P32657). The assay is described as follows: ScCHD-1 Enzyme Inhibition Assay. Further: in the data most compounds retested in dose-response had high values. It counts as functional. The note with it: 30 µM.

For some assays here: Measured potencies and affinities stand elsewhere.

Protein translocase subunit SecA (Escherichia coli (strain K12)), sequence (P10408 whole entry): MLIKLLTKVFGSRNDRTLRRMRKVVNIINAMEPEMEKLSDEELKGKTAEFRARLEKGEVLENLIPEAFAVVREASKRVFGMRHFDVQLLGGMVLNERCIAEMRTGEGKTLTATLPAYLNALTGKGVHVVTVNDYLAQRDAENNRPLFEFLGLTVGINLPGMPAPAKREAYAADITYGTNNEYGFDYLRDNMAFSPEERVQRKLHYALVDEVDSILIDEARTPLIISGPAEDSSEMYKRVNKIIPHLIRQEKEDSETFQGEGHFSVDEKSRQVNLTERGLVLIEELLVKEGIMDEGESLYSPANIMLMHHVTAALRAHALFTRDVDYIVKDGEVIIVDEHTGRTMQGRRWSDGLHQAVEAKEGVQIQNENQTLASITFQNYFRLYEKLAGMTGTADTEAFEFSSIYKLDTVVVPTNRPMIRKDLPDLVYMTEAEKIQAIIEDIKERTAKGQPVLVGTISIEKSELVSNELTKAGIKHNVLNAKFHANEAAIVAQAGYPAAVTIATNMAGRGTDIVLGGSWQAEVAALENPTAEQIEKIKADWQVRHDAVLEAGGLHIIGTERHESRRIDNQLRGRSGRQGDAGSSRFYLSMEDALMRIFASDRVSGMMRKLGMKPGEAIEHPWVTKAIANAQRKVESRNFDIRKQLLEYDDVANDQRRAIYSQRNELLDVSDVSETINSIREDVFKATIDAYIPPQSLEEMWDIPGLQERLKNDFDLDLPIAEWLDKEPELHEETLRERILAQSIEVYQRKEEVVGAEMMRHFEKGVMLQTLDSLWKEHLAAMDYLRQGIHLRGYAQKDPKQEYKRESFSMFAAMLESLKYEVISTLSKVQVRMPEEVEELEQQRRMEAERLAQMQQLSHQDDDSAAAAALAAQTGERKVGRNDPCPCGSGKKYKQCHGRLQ
Chromo domain-containing protein 1 (Saccharomyces cerevisiae (strain ATCC 204508 / S288c) (Baker's yeast)), sequence (P32657 whole entry, the tested form may be a part): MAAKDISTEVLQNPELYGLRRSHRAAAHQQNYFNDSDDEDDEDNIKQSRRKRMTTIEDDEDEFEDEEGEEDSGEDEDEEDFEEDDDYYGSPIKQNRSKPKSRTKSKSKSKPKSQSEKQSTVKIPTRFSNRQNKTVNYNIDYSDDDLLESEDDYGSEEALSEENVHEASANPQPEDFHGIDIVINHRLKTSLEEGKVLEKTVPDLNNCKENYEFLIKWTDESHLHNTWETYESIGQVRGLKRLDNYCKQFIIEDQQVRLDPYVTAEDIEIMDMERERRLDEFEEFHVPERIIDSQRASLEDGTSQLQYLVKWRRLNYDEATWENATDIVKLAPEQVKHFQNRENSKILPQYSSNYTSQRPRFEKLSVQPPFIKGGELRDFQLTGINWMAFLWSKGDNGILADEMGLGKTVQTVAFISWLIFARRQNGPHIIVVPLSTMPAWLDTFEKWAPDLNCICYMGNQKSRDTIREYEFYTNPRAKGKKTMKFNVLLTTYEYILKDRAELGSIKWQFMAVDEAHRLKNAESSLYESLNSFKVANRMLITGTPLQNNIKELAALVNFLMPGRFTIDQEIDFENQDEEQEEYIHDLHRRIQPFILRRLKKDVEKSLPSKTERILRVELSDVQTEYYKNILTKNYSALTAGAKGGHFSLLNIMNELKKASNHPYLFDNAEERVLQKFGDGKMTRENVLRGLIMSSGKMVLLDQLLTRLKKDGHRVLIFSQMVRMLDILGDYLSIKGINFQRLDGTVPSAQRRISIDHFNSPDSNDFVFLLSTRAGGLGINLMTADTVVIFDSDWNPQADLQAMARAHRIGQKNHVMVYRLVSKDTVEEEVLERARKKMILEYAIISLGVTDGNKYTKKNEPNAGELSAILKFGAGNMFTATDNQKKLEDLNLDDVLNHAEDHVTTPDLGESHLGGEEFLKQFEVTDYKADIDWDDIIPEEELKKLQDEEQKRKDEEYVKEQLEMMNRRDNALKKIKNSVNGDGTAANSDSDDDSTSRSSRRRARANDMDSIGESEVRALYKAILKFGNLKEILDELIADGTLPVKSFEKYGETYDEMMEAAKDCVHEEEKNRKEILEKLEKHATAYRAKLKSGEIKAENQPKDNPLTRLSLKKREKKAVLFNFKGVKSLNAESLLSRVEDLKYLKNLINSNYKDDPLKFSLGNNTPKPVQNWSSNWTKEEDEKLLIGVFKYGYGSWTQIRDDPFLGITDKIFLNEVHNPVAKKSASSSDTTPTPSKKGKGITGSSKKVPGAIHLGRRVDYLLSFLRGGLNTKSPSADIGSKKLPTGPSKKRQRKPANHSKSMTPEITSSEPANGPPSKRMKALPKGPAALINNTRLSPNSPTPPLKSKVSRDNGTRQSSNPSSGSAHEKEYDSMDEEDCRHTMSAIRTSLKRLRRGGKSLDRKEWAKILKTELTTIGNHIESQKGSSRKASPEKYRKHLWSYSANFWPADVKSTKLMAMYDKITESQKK

Take `COc1cccc(C(=O)NCCCN2CCc3ccccc3C2)c1OC`: the Percent Effect in [1] is -0.301%; in [2], -5.33%; in [3] it was 7.23%; in assay [4], -2.81%; in assay [5], 1.77%; in assay [6], -5.34%. The Percent Effect was 10.1% in assay [7], 2.63% in assay [8], 0% in [9] and -4.32% in assay [10].

`Cc1ccc(CNC(=O)N2CCN(Cc3ccsc3)CC2)n1C`: the Percent Effect in assay [1] is -3.87%; in assay [2], 2.67%; in assay [3] it was -1.44%; in assay [4] it was -5.42%; in assay [5], -5.76%; in [6], 14.5%. The Percent Effect is 15.6% in assay [7], 2.63% in assay [8], -17.9% in [9] and -19.4% in assay [10].

Take `CC(C)n1ccnc1C1CCN(C(=O)c2ccccc2)CC1`: the Percent Effect is -5.35% in [1]; 16.2% in assay [2]; 13.1% in [3]; 9.8% in assay [4]; 11.5% in assay [5]; 14% in assay [6]. Further, the Percent Effect in [7] was 14.4%; in [8], 10.1%; in [9], 19.5%; in assay [10] it was -5%.

Consider `CN1CC(=O)N(c2cnn(C)c2)CC12CCN(C(=O)c1ccsc1)C2` (stereo not given), for which the Percent Effect in assay [1] is -5.41%; in [2] it was 1.3%; in [3], 3.75%; in [4], -6.13%; in [5] it was 2.43%; in assay [6], 6.27%. Also, the Percent Effect in [7] was -0.162%; in [8] it was 2.63%; in assay [9], 2.56%; in [10], -2.51%.

On to `O=C(c1ccc(C(F)(F)F)nc1)N1CCCC(n2cncn2)C1` (stereo not given), for which the Percent Effect was 1.26% in assay [1]; -5.13% in assay [2]; -2.26% in assay [3]; 5.92% in assay [4]; 5.33% in assay [5]; 3.33% in assay [6]. The Percent Effect in assay [7] is -13.8%; in assay [8], -3.35%; in assay [9], 1.21%; in assay [10], -3.39%.

`CNC(=O)C1(c2cnccn2)CCCN1C(=O)c1ccccc1OC` (stereo not given): the Percent Effect was 0.772% in assay [1]; 14.7% in assay [2]; -7.91% in [3]; -1.77% in [4]; -3.98% in assay [5]; 9.36% in assay [6]. Moreover, the Percent Effect in assay [7] is 17.4%; in assay [8] it was -2.12%; in assay [9] it was 5%; in [10], -18.1%.

As to `Cc1cc2cc(C(=O)N3CC[C@H](O)[C@]4(CCCO4)C3)ccc2o1`, the Percent Effect in [1] is -4.25%; in assay [2], 17.3%; in assay [3], 3.44%; in assay [4], 2.17%; in [5] it was -3.1%; in assay [6] it was 8.37%. Further, the Percent Effect in assay [7] is -3.08%; in assay [8] it was 6.35%; in assay [9], 12.5%; in assay [10], -20.9%.

For `Cn1ccc(CN2CCC(NC(=O)Cc3ccccc3)CC2)cc1=O`, the Percent Effect was -2.78% in assay [1]; 5.13% in assay [2]; -5.06% in assay [3]; 6.85% in assay [4]; 2.87% in assay [5]; 6.74% in [6]. Also, the Percent Effect in [7] was -7.1%; in assay [8], 7.18%; in [9] it was 13.2%; in assay [10] it was -3.86%.

With `Cc1ccc2cc(C(=O)NCCn3nc4ccccn4c3=O)[nH]c2c1`, the Percent Effect in assay [1] is -1.72%; in assay [2], 10.3%; in assay [3] it was -11.1%; in [4], -8.36%; in assay [5], 1.23%; in assay [6] it was 16.3%. Also, the Percent Effect in [7] is 19.6%; in [8], -1.44%; in assay [9], 1.21%; in assay [10] it was -7.76%.

On to `CCc1nc(C2CCCN2CCc2ccccn2)no1` (stereo not given), for which the Percent Effect in [1] was 0.816%; in assay [2], 20.5%; in assay [3], -18.3%; in assay [4], 5.35%; in [5] it was 1.23%; in assay [6], 18.7%. The Percent Effect in assay [7] is 23.6%; in [8] it was 10.1%; in assay [9], 20.5%; in assay [10] it was -7.66%.

Take `Cc1cnn(CC2CCCCN2Cc2cc(C)on2)c1` (stereo not given): the Percent Effect in assay [1] is -1.2%; in assay [2] it was 10.3%; in assay [3] it was 3.02%; in [4], -0.282%; in assay [5], -0.82%; in [6], 1.45%. For the same compound, the Percent Effect was 8.23% in [7], 1.44% in [8], 10.8% in assay [9] and -2.89% in [10].

Take `CCn1ccnc1CN1CCC(N(C)Cc2ncc(C)o2)C1` (stereo not given): the Percent Effect in [1] was -0.494%; in assay [2], 13.3%; in assay [3] it was -7.04%; in [4], -3.21%; in [5], 3.1%; in assay [6], 12.5%. Further, the Percent Effect was 14.6% in assay [7], 10% in assay [8], 17.9% in assay [9] and -11.2% in assay [10].

With `CN(C)C(=O)[C@@H]1C[C@@H]2CCN(Cc3ccc4c(c3)OCO4)C[C@@H]2O1`, the Percent Effect in assay [1] is -2.52%; in assay [2] it was -1.3%; in assay [3], -0.448%; in assay [4] it was -1.07%; in [5], -2.83%; in assay [6], 6.62%. For the same compound, the Percent Effect in [7] is -0.537%; in assay [8], -2.63%; in assay [9], -2.56%; in [10] it was -0.196%.

For the compound `COCCN1CCCC12CCN(C(=O)CC1CCCC1)CC2`, the Percent Effect in [1] was -1.94%; in assay [2], -3.9%; in assay [3], 0.315%; in [4], 2.44%; in assay [5], 0%; in [6], -0.0858%. The Percent Effect in assay [7] is 16.7%; in assay [8], 5.8%; in assay [9] it was 12.5%; in assay [10] it was -2.58%.

The values are drawn from ChEMBL document CHEMBL3988442, “University of Dundee, Small-Polar-MMV Screening Library” (2021).
